The nature of assay [1]: growth inhibition of DIPG glioma cells, dose response, cell-based, SU-DIPG-XVII, MIPE5.0, CellTiter-Glo, qHTS (AID 1347060; cut-off not given, nearly all actives have AC50 up to about 26 µM;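 for AC50: cells exposed to compound for 48 hours before viability readout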). Particulars: SU-DIPG-XVII viability, CellTiter-Glo ATP luminescence. (In general: Cellular ATP, detected with luciferase, serves as a proxy for viable cell number.)
Assay [2] can be described thus: growth inhibition of DIPG glioma cells, dose response, cell-based, SU-DIPG-XIII, MIPE4.0, CellTiter-Glo, qHTS (AID 1347061; cut-off not given, nearly all actives have AC50 up to about 37 µM;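 note: cells exposed to compound for 48 hours before readout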). To be noted: SU-DIPG-XIII viability, CellTiter-Glo ATP luminescence.
A short description of assay [3]: growth inhibition of DIPG glioma cells, dose response, cell-based, JHH-DIPG-1, MIPE4.0, CellTiter-Glo, qHTS (AID 1347062; cut-off not given, nearly all actives have AC50 up to about 27 µM;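 for AC50: cells exposed to compound for two days before readout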). To be noted: JHH-DIPG-1 viability, CellTiter-Glo ATP luminescence.
Assay [4] can be described thus: growth inhibition of DIPG glioma cells, dose response, cell-based, SU-DIPG-XIII, MIPE5.0, CellTiter-Glo, qHTS (AID 1347064; cut-off not given, nearly all actives have AC50 up to about 23 µM;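 for AC50: cells exposed to compound for 48 hours before the viability read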). Particulars: SU-DIPG-XIII viability, CellTiter-Glo ATP luminescence.
Assay [5] in a line: viability loss in pontine glioma line – cell-based, SU-DIPG-XXV, MIPE5.0, CellTiter-Glo, qHTS, dose response (AID 1347065; cut-off not given, nearly all actives have AC50 up to about 26 µM;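 note: cells exposed to compound for 48 hours before ATP readout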). Particulars: CellTiter-Glo ATP luminescence.
Assay [6] is described as follows: SU-DIPG-VI glioma cell viability, MIPE4.0 library, CellTiter-Glo luminescence, qHTS (AID 1347066; cut-off not given, nearly all actives have AC50 up to about 30 µM;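 note: cells exposed to compound for 48 hours before readout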). Particulars: CellTiter-Glo ATP luminescence.
Assay [7] in a line: JHH-DIPG-1 glioma cell viability, MIPE5.0 library, CellTiter-Glo luminescence, qHTS (AID 1347067; cut-off not given, nearly all actives have AC50 up to about 26 µM;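 note: cells exposed to compound for 48 hours before readout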). Particulars: JHH-DIPG-1 glioma viability, CellTiter-Glo ATP luminescence.
The nature of assay [8]: SU-DIPG-XXV glioma cell viability, MIPE5.0 library, qHTS (AID 1347068; cut-off not given, nearly all actives have IC50 up to about 30 µM;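 for IC50: cells exposed to compound for 48 hours before viability readout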).
Assay [9] is described as follows: sensitizers of A549 cells to miR-34 induction, primary screen, imaging, A549 dox-inducible miR-34, nuclei and caspase counts (AID 1347080;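 active = compounds whose cell count with miR-34 switched on is under 0.7 times the count with it off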). Particulars: A549 miR-34 inducible, Hoechst nuclei count, 48 h.
Assay [10] in a line: survival rescue of mitochondrial mutant cells in low glucose, primary screen, MELAS cybrids, Rieske KO mouse fibroblasts, CellTiter-Glo (AID 1508586;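 active = mean z-score across replicates of 1.96 or higher in either the MELAS or the Rieske mutant cell line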;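 note: z relative to plate mean and SD of compound and empty wells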).
Assay [11] can be described thus: ovarian cancer cell viability with rucaparib, profiling panel, oncology-focused library, rucaparib conditional (AID 1508598). To be noted: patient-derived ovarian cancer cells, CellTiter-Glo viability, 144 h, stronger effect = lower value.
The nature of assay [12]: growth inhibition of DIPG glioma cells, dose response, cell-based, SU-DIPG-IV, MIPE4.0, CellTiter-Glo, qHTS (AID 1347063; cut-off not given, nearly all actives have AC50 up to about 30 µM;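 note: compound exposure lasted 48 hours before the viability readout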). To be noted: SU-DIPG-IV viability, CellTiter-Glo ATP luminescence.
The mark [13] stands for this setting: stronger effect = lower value, cell number ratio, induced over uninduced.
Setting [14] is: measured here: relative caspase fold change +Dox/-Dox.
Setting [15] is: measured here: total cells with miR-34 induction, stronger effect = lower value.
Where [16] appears, read: measured here: total cells without miR-34 induction.
The mark [17] stands for this setting: MELAS cybrid survival, CellTiter-Glo 48 h, stronger effect = higher value.
Setting [18] is: Rieske KO mouse fibroblast survival, CellTiter-Glo 72 h.

SMILES strings stand for the structures. Records with an inconclusive call do not appear. Activity calls are given as the source filed them.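 Rule for the calls, unless noted: active = normalized viability below 100% at a tested concentration; inactive = the rest.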

Here are results for 7 compounds from PubChem BioAssay.

What is called AC50 is the concentration giving half of the maximal activity seen. What is called IC50 is the concentration that inhibits the measured activity by half. The viability is a read-out of living cells in per cent, often relative to untreated cells. For the compound `COc1cc2c(Oc3ccc4[nH]c(C)cc4c3F)ncnc2cc1OCCCN1CCCC1`, the AC50 in assay [1] is 1.86 µM (active); in [2], 6.62 µM (active); in assay [3], 20.9 µM (active); in assay [4], 2.35 µM (active); in [5], 2.09 µM (active); in assay [6] it was 23.5 µM (active). In addition, in assay [7], the AC50 was 11.8 µM (active). For the same compound, in assay [8], the IC50 was 16.6 µM (active). In addition, the fold change in assay [9] (setting [13]) is 0.973 (inactive); in assay [9] (setting [14]) it was 1.09. For the same compound, the cell count amounted to 3660 in assay [9] (setting [15]) and 3760 in assay [9] (setting [16]). Besides, the z-score in assay [10] (setting [17]) is -0.469 (inactive); in assay [10] (setting [18]), -0.313. The viability in assay [11] (at 0.000305 µM, OCI-C5x cells, with rucaparib 10 µM, 100% = cells with rucaparib alone) was 123% (inactive); in assay [11] (at 0.000305 µM, OCI-C5x cells, without rucaparib), 103% (inactive); in assay [11] (at 0.000305 µM, OCI-P5x cells, with rucaparib 20 µM, 100% = cells with rucaparib alone), 96.3% (active); in assay [11] (at 0.000305 µM, OCI-P5x cells, without rucaparib), 88.7% (active); in assay [11] (at 0.00122 µM, OCI-C5x cells, with rucaparib 10 µM, 100% = cells with rucaparib alone), 114% (inactive); in [11] (at 0.00122 µM, OCI-C5x cells, without rucaparib), 112% (inactive). The viability in assay [11] (at 0.00122 µM, OCI-P5x cells, with rucaparib 20 µM, 100% = cells with rucaparib alone) is 105% (inactive); in [11] (at 0.00122 µM, OCI-P5x cells, without rucaparib) it was 94% (active); in [11] (at 0.00488 µM, OCI-C5x cells, with rucaparib 10 µM, 100% = cells with rucaparib alone), 107% (inactive); in [11] (at 0.00488 µM, OCI-C5x cells, without rucaparib), 99.8% (active); in [11] (at 0.00488 µM, OCI-P5x cells, with rucaparib 20 µM, 100% = cells with rucaparib alone) it was 97.5% (active); in [11] (at 0.00488 µM, OCI-P5x cells, without rucaparib), 91.6% (active). The viability in assay [11] (at 0.0195 µM, OCI-C5x cells, with rucaparib 10 µM, 100% = cells with rucaparib alone) was 123% (inactive); in assay [11] (at 0.0195 µM, OCI-C5x cells, without rucaparib), 96.3% (active); in assay [11] (at 0.0195 µM, OCI-P5x cells, with rucaparib 20 µM, 100% = cells with rucaparib alone), 97.8% (active); in assay [11] (at 0.0195 µM, OCI-P5x cells, without rucaparib) it was 93.1% (active); in assay [11] (at 0.0781 µM, OCI-C5x cells, with rucaparib 10 µM, 100% = cells with rucaparib alone), 126% (inactive); in assay [11] (at 0.0781 µM, OCI-C5x cells, without rucaparib), 101% (inactive). For the same compound, the viability in assay [11] (at 0.0781 µM, OCI-P5x cells, with rucaparib 20 µM, 100% = cells with rucaparib alone) was 81.8% (active); in assay [11] (at 0.0781 µM, OCI-P5x cells, without rucaparib) it was 92% (active); in [11] (at 0.313 µM, OCI-C5x cells, with rucaparib 10 µM, 100% = cells with rucaparib alone) it was 116% (inactive); in assay [11] (at 0.313 µM, OCI-C5x cells, without rucaparib) it was 98.1% (active); in [11] (at 0.313 µM, OCI-P5x cells, with rucaparib 20 µM, 100% = cells with rucaparib alone), 91.9% (active); in [11] (at 0.313 µM, OCI-P5x cells, without rucaparib), 94.6% (active). Moreover, the viability was 123% (inactive) in [11] (at 1.25 µM, OCI-C5x cells, with rucaparib 10 µM, 100% = cells with rucaparib alone); 107% (inactive) in assay [11] (at 1.25 µM, OCI-C5x cells, without rucaparib); 110% (inactive) in [11] (at 1.25 µM, OCI-P5x cells, with rucaparib 20 µM, 100% = cells with rucaparib alone); 86.9% (active) in assay [11] (at 1.25 µM, OCI-P5x cells, without rucaparib); 131% (inactive) in assay [11] (at 5 µM, OCI-C5x cells, with rucaparib 10 µM, 100% = cells with rucaparib alone); 115% (inactive) in [11] (at 5 µM, OCI-C5x cells, without rucaparib). The viability was 76.9% (active) in assay [11] (at 5 µM, OCI-P5x cells, with rucaparib 20 µM, 100% = cells with rucaparib alone) and 82.8% (active) in assay [11] (at 5 µM, OCI-P5x cells, without rucaparib).
Take `NC(=O)c1cccc2cn(-c3ccc([C@@H]4CCCNC4)cc3)nc12`: the AC50 in [1] is 8.33 µM (active). In addition, the compound was called inactive in assay [2], in assay [3], in assay [12], in assay [6] and in assay [7].
As for `CCCCC(F)(F)[C@@]1(O)CC[C@H]2[C@@H](CC(=O)[C@@H]2CCCCCCC(=O)O)O1`, the compound was called inactive in assay [1], in assay [2], in assay [3], in assay [4], in [5] and in [6]. In addition, the compound was classed as inactive in assay [7] and in assay [8].
As to `CO[C@H]1/C=C/O[C@@]2(C)Oc3c(C)c(O)c4c(O)c(c5c(nc6cc(C)ccn65)c4c3C2=O)NC(=O)/C(C)=C\C=C\[C@H](C)[C@H](O)[C@@H](C)[C@@H](O)[C@@H](C)[C@H](OC(C)=O)[C@@H]1C`, the AC50 was 16.6 µM (active) in assay [1], 13.2 µM (active) in assay [4], 23.5 µM (active) in assay [5] and 14.8 µM (active) in assay [7]. Further, the call in [2] and in assay [3] was inactive. Further, the z-score in assay [10] (setting [17]) is 0.239 (inactive); in assay [10] (setting [18]), -0.714.
Consider `CCn1c(-c2nonc2N)nc2cncc(CNC3CCNCC3)c21`, for which the compound was called inactive in assay [1], in assay [2], in assay [3], in assay [6], in assay [7] and in assay [8].
As for `C=C1CCC2[C@](C)(CO)C(O)CC[C@]2(C)C1C/C=C1/C(=O)OCC1O` (stereo not given in full), the AC50 in [1] was 16.6 µM (active); in [4], 16.6 µM (active); in [5], 13.2 µM (active); in assay [7], 13.2 µM (active). The result in assay [2], in [12] and in assay [6] was inactive.
For the compound `CNC(=O)c1c(F)cccc1Nc1nc(Nc2cc3c(cc2OC)CCN3C(=O)CN(C)C)nc2[nH]ccc12`, the AC50 in assay [1] was 5.25 µM (active); in assay [2], 0.235 µM (active); in assay [12], 2.64 µM (active); in assay [4] it was 0.934 µM (active); in assay [5], 0.661 µM (active); in assay [6], 0.0833 µM (active). In addition, the AC50 in assay [7] is 3.32 µM (active). For the same compound, in assay [8], the IC50 was 14.8 µM (active). For the same compound, the fold change in [9] (setting [13]) is 0.926 (inactive); in [9] (setting [14]), 0.874. In addition, the cell count in [9] (setting [15]) was determined as 5320; in assay [9] (setting [16]), 5750. Besides, the z-score in assay [10] (setting [17]) was -0.536 (inactive); in [10] (setting [18]), -0.594.
